Shown are actives, neighbours in structure and some others; about 2.9% of the full set was active somewhere.
FadD28 FP inh: M. tuberculosis FadD28 bisubstrate binding inhibition; FadD28 bisubstrate probe binding, fluorescence polarization; inhibition, % at 12.5 µM; 360,000 tested, 0.22% active; AID 588549; in the data active = inhibition above about 8.5%, passing the limit was not always enough
BioA inh: blocks M. tuberculosis BioA enzyme activity | purified M. tuberculosis BioA enzyme, plate reader | inhibition, % at 9.99 µM | 360,000 tested, 0.096% active | AID 602481; in the data active = inhibition above about 40%
Mtb FBA inh: Mtb fructose-bisphosphate aldolase inhibition; inhibition, % at 1 µM; AID 588726; purified M. tuberculosis FBA, fluorescence read-out; P9WQA3; 360,000 tested, 2.3% active;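 also: 0% = vehicle and 100% = reference inhibitor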
Target sequence (P9WQA3 whole entry, looked up): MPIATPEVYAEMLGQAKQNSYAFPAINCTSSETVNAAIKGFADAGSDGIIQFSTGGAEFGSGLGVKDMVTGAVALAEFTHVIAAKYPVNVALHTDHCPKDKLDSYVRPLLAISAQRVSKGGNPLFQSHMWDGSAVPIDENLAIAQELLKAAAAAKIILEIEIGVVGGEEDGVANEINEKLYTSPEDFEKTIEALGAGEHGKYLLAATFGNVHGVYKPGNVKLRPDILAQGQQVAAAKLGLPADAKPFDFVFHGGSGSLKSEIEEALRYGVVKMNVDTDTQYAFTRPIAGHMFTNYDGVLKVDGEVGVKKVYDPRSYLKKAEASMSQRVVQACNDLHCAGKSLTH
Mtb hypoxia inh: reduces hypoxia-regulated biosensor signal in M. tuberculosis | M. tuberculosis hypoxia-regulated fluorescent reporter, fluorescence | fluorescence inhibition, % (test concentration not listed) | 300,000 tested, 0.1% active | AID 1159583; in the data active = fluorescence inhibition mostly above about 23%, no sharp cut-off; inactive = mostly below about 17%
GDH-TPI counter-1: inhibits GDH-TPI coupling enzymes, artifact for Mtb FBA screen | GDH-TPI coupled enzyme counterscreen, NADH absorbance | inhibition, % at 4.8 µM | 360,000 tested, 1.2% active | AID 588335; in the data active = inhibition above about 30%;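 also: 0% = DMSO wells and 100% = wells lacking the enzyme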
Mtb FBA confirm: Mtb FBA inhibition, confirmed. shares compounds with Mtb FBA inh. 5,600 tested, 78% active. purified M. tuberculosis FBA, fluorescence read-out. inhibition, % at 1 µM;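 also: 0% = vehicle wells and 100% = reference inhibitor wells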
GDH-TPI counter-2: inhibits GDH-TPI coupling enzymes, flagging Mtb FBA hits; shares compounds with Mtb FBA inh; GDH-TPI coupled enzyme counterscreen, fluorescence; inhibition, % at 1 µM; 5,600 tested, 81% active; in the data active = inhibition above about 10%
GDH-TPI dose: GDH-TPI dose response counter-screen for Mtb FBA; shares compounds with Mtb FBA inh; GDH-TPI coupled enzyme assay, fluorescence, artifact counterscreen; IC50, µM; 170 tested, 79% active; AID 652145; call rule not given here
* marks the source's active call; other numbers are inactive results; x = no result given; + = active, no number; ! = repeats disagree. Rule as the data show it, unless noted: active = inhibition above about 27%; inactive = the rest.

SMILES | FadD28 FP inh | BioA inh | Mtb FBA inh | Mtb hypoxia inh | GDH-TPI counter-1 | Mtb FBA confirm | GDH-TPI counter-2 | others
O=C(N/N=C/c1cc(Cl)c(O)c(Cl)c1)c1cc2c(ccc3ccccc32)o1 | 39.1* | -1.4 | 3.5 | x | 32.0* | x | x
Cc1ccccc1-c1coc2cc(O)ccc2c1=O | 0.1 | -1.8 | 48.3* | x | 19.7 | 97.3* | 81.3*
C[C@@H]1CN([C@H](C)CO)C(=O)c2cc(NS(=O)(=O)c3ccccc3)ccc2O[C@@H]1CN(C)CC1CC1 | x | -0.7 | x | x | x | x | x
CCc1ccc(NC(=O)NNC(=O)c2ccc3ccccc3c2O)cc1 | 1.8 | -2.2 | 36.5* | 12.7 | 17.5 | + | 189.8*
O=C(/C=C/c1cccc(F)c1)Nc1ccc(S(=O)(=O)Nc2ncccn2)cc1 | -3.3 | -1.0 | 92.8* | 24.5 | 28.8 | 29.3* | 3.5 | GDH-TPI dose=>10
CC1=C(C(=O)OC(C)C)C(c2cccnc2)C2=C(CCCC2=O)N1 (stereo not drawn) | -4.5 | 6.9 | 36.4* | -2.7 | 14.7 | 2.5 | -2.0
CNC(=O)C12CCC(C)(c3nc4cc(C)c(C)cc4nc31)C2(C)C (stereo not drawn) | -2.6 | -0.3 | 2.8 | 4.5 | 15.6 | x | x
O=C1C2C(c3ccccc3)=NN(c3ccccc3)C2C(=O)N1c1ccccc1 (stereo not drawn) | -0.2 | -2.9 | 4.5 | 15.5 | 0.0 | x | x
CCOc1ccccc1C=NNC(=O)CNC(=O)c1cccs1 | x | x | x | 12.4 | x | x | x
CCCc1nc2oc(C(=O)OCC)c(N)c2c2c1COC(C)(C)C2 | -2.8 | -0.6 | 58.6* | 22.2 | 16.8 | 91.8* | 88.6*
CCOC1OC(C(N)=O)=CC(c2ccc(C(F)(F)F)cc2)C1CCCO (stereo not drawn) | x | x | x | 6.4 | x | x | x
NC(=O)COC(=O)c1cc(Cl)cc(Cl)c1N | -1.6 | x | 88.9* | -2.5 | -6.1 | + | +
COc1cc(C2C(C(=O)N3CCOCC3)=C(C)NC3=C2C(=O)CCC3)ccc1OC(C)=O (stereo not drawn) | -1.8 | -1.6 | 12.5 | 15.5 | 17.2 | x | x
COC(=O)c1ccccc1NCCO | -4.4 | -2.4 | 109.3* | 13.9 | 9.5 | 66.5* | 55.3*
N#CCSc1n[nH]c2nc3c(c(=O)n12)C1(CCCC1)Cc1ccccc1-3 | 0.1 | 0.1 | 65.8* | 6.3 | -5.8 | 114.7* | 82.7*
CC(C)N(Cc1c(O)ccc2c(=O)c(-c3ccc(Cl)cc3)coc12)C(C)C | 1.3 | 1.0 | 7.4 | 8.2 | 6.4 | x | x
COc1ccc(-c2ccc(C#N)c(SCC(=O)NC3CC3)n2)cc1OC | 2.0 | x | 99.2* | 15.2 | 25.0 | 107.9* | 110.6*
C[C@@H]1CN([C@@H](C)CO)C(=O)c2cc(C3=CCCCC3)cnc2O[C@@H]1CN(C)Cc1cccc(F)c1 | x | 7.0 | x | x | x | x | x
Clc1ccc(OCCCCN2CCCCC2)cc1 | 0.1 | 5.2 | 4.4 | 16.6 | 10.3 | x | x
O=C1OCC2=C1C(c1ccc(F)cc1)c1cc3c(cc1N2)OCO3 (stereo not drawn) | -1.6 | x | 27.2* | 3.1 | 7.1 | 133.2* | 141.8*
CC(C)(C)C(=O)c1sc2nc(-c3cccs3)cc(C(F)(F)F)c2c1N | -2.5 | -1.9 | 30.3* | -4.4 | -0.6 | 48.9* | 46.7*
Cc1cc(=O)n2[nH]cc(C(=O)O)c2n1 | 0.2 | -0.8 | 38.3* | -3.6 | 8.1 | 178.1* | 146.4*
COCCN=c1scc(-c2ccc3c(c2)NC(=O)CO3)n1N=C(C)c1ccc(O)cc1 | x | x | x | -8.3 | x | x | x
Cc1cc(=O)oc2cc(OCC(=O)N3CCCC3)c(Cl)cc12 | -2.8 | -1.1 | 30.9* | 0.1 | 0.4 | 12.6 | 23.7*
NC1=NN=C(N2N=C(c3ccc(Br)cc3)CC2(O)C(F)(F)F)n2ncnc2C1 (stereo not drawn) | 0.7 | x | 55.9* | 5.9 | 5.0 | -1.0 | -1.7
SMILES | FadD28 FP inh | BioA inh | Mtb FBA inh | Mtb hypoxia inh | GDH-TPI counter-1 | Mtb FBA confirm | GDH-TPI counter-2 | others
c1cncc(C2Nc3ccccc3-c3nc4ccccc4n32)c1 (stereo not drawn) | -2.9 | -0.2 | 35.9* | -5.1 | 7.8 | 115.2* | 92.2*
CC(NC(=O)c1nc[nH]c1C(=O)NC1CCN(C(=O)OC(C)(C)C)CC1)c1ccccc1 (stereo not drawn) | x | x | x | 1.7 | x | x | x
CCCc1cc(=O)oc2cc(C)cc(OCC(=O)NCCCN3CCCC3=O)c12 | -4.3 | 5.0 | 66.4* | 8.1 | 0.0 | + | +
C[C@@H]1CCCCO[C@@H](CN(C)C(=O)c2ccccc2)[C@H](C)CN([C@H](C)CO)C(=O)c2cc(NC(=O)NC3CCCCC3)ccc2O1 | x | -1.3 | x | x | x | x | x
CC(C)(C)c1nnc(N/N=C/c2cc(Br)ccc2O)n(N)c1=O | -3.5 | 0.8 | -1.1 | x | 33.3* | x | x
Cc1ccc2nc(-c3ccc(C#N)cc3)c(Cc3ccccc3C(F)(F)F)n2c1 | -4.2 | -0.9 | 78.5* | x | x | 29.4* | 26.7*
Cc1cccn2c(=O)c(/C=C(\C#N)C(=O)NC3CCS(=O)(=O)C3)c(Oc3ccccc3Cl)nc12 (stereo not drawn) | -3.5 | -5.5 | 18.0 | -6.7 | 6.8 | x | x
CCOC(=O)Cc1cc(=O)n2[nH]c(-c3ccccc3)c(-c3ccccc3)c2n1 | -2.1 | 1.7 | 42.8* | 9.4 | 3.8 | 80.5* | 67.0*
O=C(Nc1cccc(Cl)c1)Nc1ccccc1C(=O)O | -2.1 | -1.1 | 78.8* | x | 20.2 | + | 194.9*
COc1ccc(-c2oc3ncnc(N)c3c2-c2ccccc2)cc1 | -3.7 | 1.1 | 27.4* | 12.6 | 5.3 | 4.8 | -1.5
C[C@H]1CN([C@@H](C)CO)C(=O)c2cc(C3=CCCC3)cnc2O[C@H]1CN(C)C(=O)Cc1ccncc1 | x | -3.2 | x | x | x | x | x
COc1ccc(NC(=O)NNC(=O)c2ccc3ccccc3c2O)cc1OC | -4.0 | 0.3 | 35.7* | 2.2 | 9.1 | x | +
CN(C[C@H]1[C@H](c2ccccc2)[C@@H](CO)N1CC1CC1)C(=O)c1cccc(F)c1 | x | 0.6 | x | x | x | x | x
C[C@@H]1CCCCO[C@H](CN(C)C(=O)Nc2ccccc2)[C@H](C)CN([C@@H](C)CO)C(=O)c2cc(NC(=O)c3ccccc3)ccc2O1 | x | -0.9 | x | x | x | x | x
CNc1ncnc2sc(-c3ccccc3)cc12 | -4.1 | 1.1 | 45.6* | -1.5 | 12.0 | 52.0* | 35.7*
COc1ccc(C(=O)NCC2CCCO2)cc1 (stereo not drawn) | -0.5 | x | 2.8 | -1.1 | 3.7 | x | x
C[C@H]1CN([C@@H](C)CO)C(=O)c2c(c3ccccc3n2C)-c2ccccc2CO[C@H]1CN(C)C(=O)NC1CCCCC1 | x | -0.5 | x | x | x | x | x
Cc1nc(-c2cn[nH]c2)c2cc(C)oc2n1 | -3.4 | 0.3 | 26.9* | x | -4.9 | 133.6* | 109.9*
CC(=NNC(=O)c1cc(-c2ccccc2C)nc2ccccc12)c1cccnc1 | x | x | x | 4.9 | x | x | x
COc1cccc(-c2c(-c3cc(OC)cc(OC)c3)n(C)c3ccc(Br)cc23)c1 | 0.3 | 13.9 | 6.8 | 2.3 | 22.7 | x | x

High-throughput results: PubChem, several laboratories
